High-throughput results (PubChem)
Myeloid diff 2 = promotes myeloid progenitor differentiation; hit rate 1% among 360,000; calls only at 10 µM; ER-HoxA9 myeloid progenitors, lysozyme-GFP differentiation, flow cytometry;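 active = normalized GFP-positive differentiation at or above the plate's own cutoff, the solvent-only control mean plus 3 SD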;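 note: cells exposed to compound for four days before flow analysis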
ABCB6 inh MLPCN = inhibitors of human ABC transporter ABCB6. K562-ABCB6 porphyrin accumulation, flow cytometry, 1 h; stronger effect = lower value. hit rate 0.19% among 360,000. Q9NP58. fluorescence ratio to DMSO, % at 10 µM;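 active = fluorescence ratio to DMSO below 75%, the collection mean minus 3 SD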;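 note: signal is porphyrin accumulated inside mitochondria; 100% equals median channel fluorescence of DMSO control wells; lower ratio means ABCB6 inhibition with less porphyrin fluorescence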
Target sequence (Q9NP58 whole entry, looked up): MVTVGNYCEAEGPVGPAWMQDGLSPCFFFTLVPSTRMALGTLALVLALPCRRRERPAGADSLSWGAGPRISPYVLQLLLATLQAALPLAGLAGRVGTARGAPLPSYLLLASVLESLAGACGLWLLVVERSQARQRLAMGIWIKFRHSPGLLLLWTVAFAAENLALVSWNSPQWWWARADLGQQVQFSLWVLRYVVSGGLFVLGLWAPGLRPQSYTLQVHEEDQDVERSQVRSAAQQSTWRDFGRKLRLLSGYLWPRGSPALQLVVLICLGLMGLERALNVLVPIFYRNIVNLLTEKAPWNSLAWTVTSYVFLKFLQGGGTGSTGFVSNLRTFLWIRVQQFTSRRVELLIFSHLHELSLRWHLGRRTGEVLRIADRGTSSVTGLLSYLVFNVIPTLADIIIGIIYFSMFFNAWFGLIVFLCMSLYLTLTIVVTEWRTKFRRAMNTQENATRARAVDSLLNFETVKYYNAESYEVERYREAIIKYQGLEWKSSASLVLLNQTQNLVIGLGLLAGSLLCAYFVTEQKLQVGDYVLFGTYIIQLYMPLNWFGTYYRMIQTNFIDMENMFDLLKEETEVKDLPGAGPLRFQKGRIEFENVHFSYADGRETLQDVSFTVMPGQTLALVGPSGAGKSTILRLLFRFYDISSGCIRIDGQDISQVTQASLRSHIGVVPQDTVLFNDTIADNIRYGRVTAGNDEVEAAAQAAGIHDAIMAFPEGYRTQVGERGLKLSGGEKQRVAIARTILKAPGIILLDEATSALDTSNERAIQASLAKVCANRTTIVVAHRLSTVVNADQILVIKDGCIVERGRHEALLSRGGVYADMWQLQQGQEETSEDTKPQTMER
Granule exo inh = blocks lytic granule exocytosis | TALL-104 LAMP-1 surface exposure, flow cytometry; cells stimulated with thapsigargin and PMA | inhibition, % at 10 µM | hit rate 0.66% among 360,000;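 active = inhibition above about 55%, limit read from the data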
* = called active by the depositor; ! = repeats disagree. This is a sample that favours compounds with a hit; in the whole collection about 1.8% have one here.

Results for O=C(Nc1cccc2ccccc12)c1ccc([N+](=O)[O-])s1 ?
Myeloid diff 2: inactive; ABCB6 inh MLPCN: 99.0; Granule exo inh: 4.6

Results for O=C1CCCC2=C1C1(CCCC1)N=C(Nc1nc3cc(-c4ccccc4)ccc3o1)N2 ?
Myeloid diff 2: inactive; ABCB6 inh MLPCN: 92.0; Granule exo inh: -1.9

How did Cc1sc2nc(CN3CCN(S(=O)(=O)c4cccc5nonc45)CC3)[nH]c(=O)c2c1C do in these assays?
Myeloid diff 2: inactive; ABCB6 inh MLPCN: 24.0*; Granule exo inh: 0.7

Results for CS(=O)(=O)c1ccc2nc(NC(=O)c3cc(-c4ccccc4)nn3-c3ccccc3)sc2c1 ?
Myeloid diff 2: inactive; ABCB6 inh MLPCN: 89.0; Granule exo inh: 1.1

How did CC(=O)c1ccc(NC(=O)NC2CC(=O)N(c3ccc4c(c3)OCCO4)C2)cc1 (centres undefined) do in these assays?
Myeloid diff 2: inactive; ABCB6 inh MLPCN: 102.0; Granule exo inh: 0.8

What do the screens show for `Cc1cccc(C)c1OCc1cc(C(=O)N2CCC(c3ccncc3)CC2)no1`?
Myeloid diff 2: inactive; ABCB6 inh MLPCN: 98.0; Granule exo inh: 12.8

What do the screens show for `COc1ccc(NC(=O)c2cnn(-c3ccccc3)c2C)cc1OC`?
Myeloid diff 2: inactive; ABCB6 inh MLPCN: 95.0; Granule exo inh: -2.0

How did Cc1c(Nc2cc(Cl)c3nonc3c2[N+](=O)[O-])c(=O)n(-c2ccccc2)n1C do in these assays?
Myeloid diff 2: inconclusive; ABCB6 inh MLPCN: 38.0*; Granule exo inh: 8.4

How did Cn1c(SCC(=O)Nc2nccs2)nnc1C1CC1 do in these assays?
Myeloid diff 2: inactive; ABCB6 inh MLPCN: 96.0; Granule exo inh: 0.4

How did O=[N+]([O-])c1ccccc1-c1ccc(C(=S)N2CCCCC2)o1 do in these assays?
Myeloid diff 2: inactive; ABCB6 inh MLPCN: 101.0; Granule exo inh: 64.7*

How did CCN1CCN(CC(=O)Nc2cc3c(cc2C(C)=O)OCO3)CC1 do in these assays?
Myeloid diff 2: inactive; ABCB6 inh MLPCN: 98.0; Granule exo inh: -3.1

What do the screens show for `CC(/C=C/c1ccc(N(C)C)cc1)=N\N=C(/N)SC1CC(=O)N(c2ccc(C(=O)O)cc2)C1=O` (centres undefined)?
Myeloid diff 2: active; ABCB6 inh MLPCN: 108.0; Granule exo inh: 3.1

How did COc1ccc(CC(=O)Nc2ccc(N3CCOCC3)cc2)cc1OC do in these assays?
Myeloid diff 2: inactive; ABCB6 inh MLPCN: 93.0; Granule exo inh: -5.0

Results for Cc1nc2c(C(=O)O)cnn2c(C)c1Cc1ccccc1F ?
Myeloid diff 2: inactive; ABCB6 inh MLPCN: 92.0; Granule exo inh: 0.2

How did COc1cccc(-c2nnn(CC(=O)N3CCCCC3)n2)c1 do in these assays?
Myeloid diff 2: inactive; ABCB6 inh MLPCN: 91.0; Granule exo inh: -6.5

How did COc1ccc(C(=O)NNC(=O)CCc2ccccc2OC)cc1 do in these assays?
Myeloid diff 2: inactive; ABCB6 inh MLPCN: 104.0; Granule exo inh: -0.2

How did COCCCNC(=O)CCCn1c(=O)c2ccccc2n(CC(=O)Nc2c(C)cc(C)cc2C)c1=O do in these assays?
Myeloid diff 2: active; ABCB6 inh MLPCN: 123.0; Granule exo inh: 0.7

How did O=C(Nc1ccc(N2CCCC2)cc1)c1ccc(Br)o1 do in these assays?
Myeloid diff 2: active; ABCB6 inh MLPCN: 151.0; Granule exo inh: 9.2

How did COc1cccc(NC(=O)CN2C(=O)c3cccnc3Oc3ccc(Cl)cc32)c1 do in these assays?
Myeloid diff 2: inactive; ABCB6 inh MLPCN: 108.0; Granule exo inh: 7.9

What do the screens show for `O=C(Oc1c(CN2CCOCC2)cc(Cl)c2cccnc12)c1ccccc1Cl`?
Myeloid diff 2: inconclusive; ABCB6 inh MLPCN: 236.0; Granule exo inh: -0.8

How did CCC(=O)N1CCC1(C)C(=O)Nc1ccc(C)c(C)c1 (centres undefined) do in these assays?
Myeloid diff 2: inactive; ABCB6 inh MLPCN: 104.0; Granule exo inh: 0.6

Results for CC1(C)CC(=O)C=C(c2n[nH]nc2C2CC2)C1 ?
Myeloid diff 2: inactive; ABCB6 inh MLPCN: 112.0; Granule exo inh: 2.3

What do the screens show for `Cc1oc2cc3oc(=O)cc(C)c3cc2c1C`?
Myeloid diff 2: inactive; ABCB6 inh MLPCN: 95.0; Granule exo inh: 0.3

Results for CC1OC(C(C)(C)C)Cc2[nH][nH]c(=O)c21 (centres undefined) ?
Myeloid diff 2: inactive; ABCB6 inh MLPCN: 103.0; Granule exo inh: -9.4

Results for Nc1ncnc2c1ncn2[C@@H]1O[C@H](CO)[C@@H](O)[C@H]1O ?
Myeloid diff 2: active; ABCB6 inh MLPCN: 89.0; Granule exo inh: 5.3

Results for COc1ccccc1CNC(=O)CNC(=O)c1sc2ccccc2c1Cl ?
Myeloid diff 2: inactive; ABCB6 inh MLPCN: 98.0; Granule exo inh: 3.2

What do the screens show for `COCCn1c(SCC(=O)Nc2ccc3c(c2)OCCO3)nc2c(c1=O)SC(C)C2` (centres undefined)?
Myeloid diff 2: active; ABCB6 inh MLPCN: 101.0; Granule exo inh: -1.7

How did COc1cc(C(=O)Oc2c(CN3CCOCC3)cc(Cl)c3cccnc23)cc(OC)c1OC do in these assays?
Myeloid diff 2: active; ABCB6 inh MLPCN: 97.0; Granule exo inh: 7.3

Results for COc1ccc(C2OCC(C)([N+](=O)[O-])CO2)cc1 (centres undefined) ?
Myeloid diff 2: inactive; ABCB6 inh MLPCN: 96.0; Granule exo inh: -0.2

What do the screens show for `COc1ccc([C@H]2CC(=O)C=C(c3cccc(NC(C)=O)c3)C2)cc1`?
Myeloid diff 2: inactive; ABCB6 inh MLPCN: 93.0; Granule exo inh: -9.2

What do the screens show for `O=C(C#Cc1ccccc1)c1cccc([N+](=O)[O-])c1`?
Myeloid diff 2: inactive; ABCB6 inh MLPCN: 71.0*; Granule exo inh: 54.1

What do the screens show for `COc1ccc(/C=N/NC(=S)NCCc2ccccc2)cc1`?
Myeloid diff 2: inactive; ABCB6 inh MLPCN: 100.0; Granule exo inh: 63.6*

What do the screens show for `COc1ccc(N(C)C(=O)C2CCCN2S(=O)(=O)c2cccc3nsnc23)cc1` (centres undefined)?
Myeloid diff 2: inactive; ABCB6 inh MLPCN: 102.0; Granule exo inh: -2.7

What do the screens show for `COc1ccc2c(CC(=O)Nc3ncc(C)s3)coc2c1`?
Myeloid diff 2: inactive; ABCB6 inh MLPCN: 90.0; Granule exo inh: -2.8

Results for Cc1cc(OCC(=O)O/N=C(\N)c2ccccc2)ccc1Br ?
Myeloid diff 2: inactive; ABCB6 inh MLPCN: 102.0; Granule exo inh: 0.9

What do the screens show for `Cc1ccc(C2CC(c3ccccc3)=NN2C(=S)Nc2ccccc2)o1` (centres undefined)?
Myeloid diff 2: inactive; ABCB6 inh MLPCN: 106.0; Granule exo inh: 96.6*

Results for CN(C)/N=C/c1ccc(OC(=O)c2cccc([N+](=O)[O-])c2)cc1 ?
Myeloid diff 2: inactive; ABCB6 inh MLPCN: 98.0; Granule exo inh: 1.8

What do the screens show for `Cc1cc(C)c(-n2c(SCCS(=O)(=O)c3ccc(F)cc3)n[nH]c2=O)c(C)c1`?
Myeloid diff 2: inactive; ABCB6 inh MLPCN: 99.0; Granule exo inh: -5.1

Results for O=C(c1cc(-c2ccccc2)nc2ccccc12)N1CCN(c2ccccn2)CC1 ?
Myeloid diff 2: inactive; ABCB6 inh MLPCN: 98.0; Granule exo inh: 0.9

How did Cn1cc(S(=O)(=O)N2CCNCC2)cc1C(N)=O do in these assays?
Myeloid diff 2: inactive; ABCB6 inh MLPCN: 102.0; Granule exo inh: -1.4

Results for COC(=O)c1ccc(-c2n[nH]c(=O)c3ccccc23)cc1 ?
Myeloid diff 2: inactive; ABCB6 inh MLPCN: 99.0; Granule exo inh: -0.8

Results for Nc1ccccc1N=Cc1ccc(-c2cccc(Cl)c2)o1 ?
Myeloid diff 2: inactive; ABCB6 inh MLPCN: 103.0; Granule exo inh: 96.5*
